This is a sample that favours compounds with a hit; in the whole collection about 4.7% have one here.
TRHR enhancer = TRH receptor (human) allosteric enhancement | P34981 | TRHR cells, fluo-8 calcium fluorescence, EC20 TRH enhancement | enhancement, % at 2 µM | hit rate 0.66% among 360,000; in the data active means enhancement above about 30%
Target sequence (P34981 whole entry, looked up): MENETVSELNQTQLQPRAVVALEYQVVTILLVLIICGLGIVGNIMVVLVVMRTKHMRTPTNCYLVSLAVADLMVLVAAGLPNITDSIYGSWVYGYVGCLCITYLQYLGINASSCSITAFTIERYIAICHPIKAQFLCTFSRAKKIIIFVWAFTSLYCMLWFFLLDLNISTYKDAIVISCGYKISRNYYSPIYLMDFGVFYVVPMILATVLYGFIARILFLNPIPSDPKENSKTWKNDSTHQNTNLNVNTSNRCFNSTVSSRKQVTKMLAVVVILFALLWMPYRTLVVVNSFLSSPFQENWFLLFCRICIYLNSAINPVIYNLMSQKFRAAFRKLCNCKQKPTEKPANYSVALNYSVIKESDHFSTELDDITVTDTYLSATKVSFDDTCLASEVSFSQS
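TRHR-expressing cells loaded with fluo-8 calcium dye were read kinetically (ex 480/em 530) during compound addition, then stimulated with an EC20 of TRH (10 nM final). Enhancement of the Gq-mediated intracellular calcium response was scored.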
TRHR agonist = activates the human TRH receptor; AID 493084; activation, % at 2 µM; hit rate 0.18% among 360,000; TRHR cells, calcium flux fluo-8, FDSS agonist mode
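TRHR-expressing cells, plated overnight in medium with 10% serum, were loaded with fluo-8 calcium dye at room temperature. After a 10 s baseline, library compound was pin-added and calcium release was recorded kinetically (ex 480/em 530) as agonist response.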
D1 antag = blocks dopamine activation of the human D1 receptor. P21728. HEK293 TREx D1 cells, calcium flux, dopamine EC80; hits give low values. activity change, negative = inhibition, % at 10 µM. hit rate 3.2% among 360,000; in the data active means activity change below about -30%
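Tetracycline-induced HEK293 T-REx cells with force-coupled D1 receptor were loaded with a no-wash calcium dye. Compound was added after a 10 s baseline and read kinetically for 180 s; EC80 dopamine was then added and calcium flux followed another 180 s.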
D1 ag = activates the human D1 dopamine receptor; P21728; HEK293 T-REx D1 cells, calcium flux, agonist mode; activation, % at 2 µM; hit rate 1% among 360,000
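Tetracycline-induced HEK293 TREx D1 cells, force-coupled to calcium signalling, were dye-loaded with a no-wash calcium kit. Compound was pin-added after a 10 s baseline. Fluorescence was read kinetically at 1 cycle/s for 180 s, with calcium rises flagged as agonism.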
D1 PAM = human D1 dopamine receptor positive modulation | P21728 | HEK293 TREx D1 cells, calcium flux, dopamine EC20 potentiation | potentiation, % at 10 µM | hit rate 0.036% among 360,000; in the data active means potentiation above about 30%
Each line names hits and unclear results; the compound was inactive in the other large screens; ! = not active in a repeat. Unless noted, no stated cut-off is given here; in the data, active means activation above about 30%; inactive means the rest.

Cc1ccc(S(=O)(=O)/N=C2/NC(=O)/C(=C\c3cc(Br)cc(Br)c3O)S2)cc1	TRHR agonist 118, D1 antag -52, D1 ag 276
O=C1NC(=Nc2ccc(O)cc2)S/C1=C/c1ccco1	D1 antag -37
O=C(NNC(=O)c1ccccc1[N+](=O)[O-])c1ccc(NC(=O)c2ccccc2)cc1	D1 antag -38
CCOc1ccccc1Oc1nc(C)nc2c1oc1ccccc12	none
COc1ccc(CNc2oc(/C=C/c3cccc(OC)c3)nc2C#N)cc1	none
O=S(=O)(c1ccc(SCc2ccc(Cl)cc2)nc1)N1CCCC1	D1 antag -33
Cn1cc(/C=C2\SC(=S)N(NC(=O)c3ccccc3)C2=O)c2ccccc21	D1 ag 74.6
COc1ccc(CN2CCN(C(=O)c3ccc(S(=O)(=O)N4CCCCCC4)cc3)CC2)cc1F	none
COc1ccc(-c2nnc(SCC(=O)N(C)Cc3ccccc3)o2)cc1OC	none
O=C(NC1CCCC1)c1cccc2c1C(=O)c1ccc(N3CCCCC3)cc1S2(=O)=O	none
O=C(C1CCN(c2ncnc3c2nc2n3CCCCC2)CC1)N1CCN(c2cccc(Cl)c2)CC1	D1 antag -30.6!
Nc1nc(NCCO)nc(N2CCCCCC2)c1[N+](=O)[O-]	none
CCCOc1cccc(C(=O)N(Cc2ccc(C)o2)C2CCS(=O)(=O)C2)c1 (configuration not stated)	none
Cc1cccc(-n2c3nc(=O)[nH]c(=O)c-3cc3c(Cl)cccc32)c1C	none
COc1cccc(N/C(SCc2ccccc2F)=C(/C#N)C(=O)NCc2cccs2)c1	D1 antag -40.4, D1 ag 33.6
COc1cccc(CNCc2ccccn2)c1OC	none
O=C1C2C3C=CC(C3)C2C(=O)N1c1ccc(Cc2ccncc2)cc1 (configuration not stated)	none
CCN(C(=O)c1cc(S(=O)(=O)N2CCCCC2)c[nH]1)c1ccc(OC)cc1	none
Cc1cc(/C=C2\C(=N)N3N=C(C(C)C)SC3=NC2=O)c(C)n1Cc1ccccc1	D1 antag -40, D1 ag 112
CCn1nc(C)cc1C(=O)NC1CC(C)(C)Cc2c1cnn2-c1cccc(F)c1 (configuration not stated)	D1 antag -64.2
CNc1cc(C)nc(N2CCOCC2)n1	none
O=C(CCn1c(=O)[nH]c2ccsc2c1=O)N1CCN(c2cccc(Cl)c2)CC1	D1 antag -49.5
COc1ccc(/C=C/C(=O)NCc2cccnc2)cc1	D1 antag -40
COc1ccc(NC(=O)CCc2nnc3n(C)c(=O)c4sccc4n23)cc1Cl	none
CC(C)C[C@@H](CN=[N+]=[N-])N1CCN(C)CCC1=O	TRHR enhancer 30.7
N=C1/C(=C/c2cccn2Cc2ccc(F)cc2)C(=O)N=C2SC=CN12	none
COC(=O)c1cc2c(cc1NC(=O)c1cnn(-c3ccccc3)c1-n1cccc1)OCO2	none
O=C(Nc1ccc(N=Nc2ccccc2)cc1)c1ccc(Cl)cc1Cl	D1 antag -38
CCOc1ccc(C(=O)N2CCc3ccccc32)cc1	none
CCOc1cc(CNCCSc2nnnn2-c2ccccc2)ccc1OC	D1 ag 30
C#CCNC(=O)c1ccc(OCc2ccccc2)cc1Cl	none
O=C(c1ccccc1NS(=O)(=O)c1ccc(Br)cc1)N1CCOCC1	D1 antag -33
Cn1c(SCC(=O)NC2CCCCC2)nnc1-c1cc2cc(Cl)ccc2o1	none
CCN1CCN(C(c2ccc(SC)cc2)c2c(O)cc(C)n(Cc3ccco3)c2=O)CC1 (configuration not stated)	none
O=C(NCCCN1CCOCC1)c1ccc(Br)cc1	none
COc1ccc(C(CCN2CCCC2)c2c(O)cc(OC)cc2OC)cc1 (configuration not stated)	none
CCc1cc2c(=O)[nH]c(Cc3ccccc3)nc2s1	none
COc1ccc(/C=C/C(=O)Nc2ccc3nc(N4CCC(C)CC4)cc(C)c3c2)cc1OC	none
COc1ccc(CCNC(=S)NC2CCN(Cc3ccccc3)CC2)cc1	D1 ag 42
CCC(c1nnnn1C(C)(C)CC)N(CCN1CCOCC1)Cc1cc2cc(C)ccc2[nH]c1=O (configuration not stated)	none
COC(=O)c1ccc(CSc2nc3ccncc3n2Cc2ccc(F)cc2)cc1	none
CCC(=O)c1c[nH]c(C(=O)N2CCOCC2)c1	D1 antag -36.9
Cc1ccc(-c2nc(CS(=O)CC(=O)N3CCN(c4ccc(Cl)cc4)CC3)c(C)o2)cc1 (configuration not stated)	none
Cc1ccccc1NC(=O)COC(=O)c1cccnc1	none
COc1ccc(/C=C/c2nc(C#N)c(NCCN(C)C)o2)cc1OC	D1 antag -30
Cc1cc2c(s1)c1cnn(Cc3ccc(Cl)c(F)c3)c(=O)c1n2C	none
CCOC(=O)c1sc(N2C(=O)c3oc4cc(C)c(C)cc4c(=O)c3C2c2ccc(C)cc2)nc1C (configuration not stated)	none
Cc1ccc2ncc(C(=O)NC(C)c3ccccc3)c(=O)n2c1 (configuration not stated)	D1 antag -34
Cc1ccc(C(=O)N2CCC(C(=O)NCc3cccnc3)CC2)cc1	none
Cc1ccc(C)c(NC(=O)Cn2c(=O)n(Cc3ccco3)c(=O)c3ccc(C(=O)NC4CCCC4)cc32)c1	none
COc1ccc([C@]23Cc4ccccc4C(O2)c2c(cc(-c4ccccc4)oc2=O)O3)cc1	none
CCc1cc(C(=O)Cc2cnn(-c3ccccc3)c2)c(O)cc1O	D1 ag 38
CC(C)C(NC(=O)c1ccccc1F)C(=O)NCc1ccccc1 (configuration not stated)	D1 antag -57.3
CCOc1ccccc1C1CC(=O)Nc2cc3c(cc21)OCO3 (configuration not stated)	none
COc1ccc(/C(O)=C/c2nc3ccc(C(=O)NCCc4cccc(C)c4)cc3[nH]c2=O)cc1OC	D1 ag 71
Cc1cc2c(s1)c1cnn(Cc3cccc4cccnc34)c(=O)c1n2C	none
NC(=O)C1CCN(C(=O)Nc2csc3ccccc23)CC1	D1 antag -61
CCCCn1c(C)cc2c(c1=O)C1O[C@](c3ccc(OC)cc3)(Cc3cc(OC)c(OC)cc31)O2	none
Cc1nn(-c2ccccc2)c2nc(C3CC3)cc(C(=O)Nc3cccc(F)c3)c12	none
CS(=O)(=O)N(CC(=O)NCC1CCCO1)c1cccc(Cl)c1 (configuration not stated)	none
CCNS(=O)(=O)c1ccc(NC(=O)Nc2cc(C)ccc2OC)cc1	D1 antag -37.0
COc1ccc(NS(=O)(=O)c2ccc(N3CCOCC3)c(N)c2)cc1	D1 antag -32
O=C1C=CC(=O)N1Nc1ccc(Br)cc1	TRHR enhancer 33

Screens as filed in PubChem.
